# Results as given in ChEMBL document CHEMBL1961873, “Compounds: GSK PKIS; Assays: Nanosyn kinase panel” (2012).
# Key:
# [1] = molecular target: Protein kinase C gamma type (Homo sapiens) (UniProt P05129); details: at 1 µM;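 note: each value is an averaged percent inhibition of the enzyme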
# [2] = molecular target: T1, Protein kinase C iota type (Homo sapiens) (UniProt P41743); details: at 0.1 µM
# T1 sequence (whole entry): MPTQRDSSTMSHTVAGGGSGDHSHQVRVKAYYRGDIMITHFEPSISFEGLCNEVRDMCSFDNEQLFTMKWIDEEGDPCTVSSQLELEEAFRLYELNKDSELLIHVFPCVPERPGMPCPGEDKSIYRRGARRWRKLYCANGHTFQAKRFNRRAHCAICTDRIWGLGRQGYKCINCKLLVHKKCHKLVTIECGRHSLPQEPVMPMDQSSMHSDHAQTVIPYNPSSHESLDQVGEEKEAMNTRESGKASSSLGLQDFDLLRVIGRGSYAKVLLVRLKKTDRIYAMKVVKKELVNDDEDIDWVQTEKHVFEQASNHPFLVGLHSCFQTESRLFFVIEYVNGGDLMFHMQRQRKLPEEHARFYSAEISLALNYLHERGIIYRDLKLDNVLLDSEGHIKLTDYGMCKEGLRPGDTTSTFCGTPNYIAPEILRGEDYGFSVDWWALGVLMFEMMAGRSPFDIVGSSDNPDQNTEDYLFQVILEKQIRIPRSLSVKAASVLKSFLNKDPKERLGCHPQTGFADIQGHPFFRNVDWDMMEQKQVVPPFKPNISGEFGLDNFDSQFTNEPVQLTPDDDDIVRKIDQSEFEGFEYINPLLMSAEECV
# [3] = molecular target: T1, Protein kinase C iota type (Homo sapiens); details: at 1 µM
# [4] = molecular target: Protein kinase C theta type (Homo sapiens) (UniProt Q04759); details: at 0.1 µM
# Protein kinase C theta type (Homo sapiens), sequence (Q04759 whole entry, looked up): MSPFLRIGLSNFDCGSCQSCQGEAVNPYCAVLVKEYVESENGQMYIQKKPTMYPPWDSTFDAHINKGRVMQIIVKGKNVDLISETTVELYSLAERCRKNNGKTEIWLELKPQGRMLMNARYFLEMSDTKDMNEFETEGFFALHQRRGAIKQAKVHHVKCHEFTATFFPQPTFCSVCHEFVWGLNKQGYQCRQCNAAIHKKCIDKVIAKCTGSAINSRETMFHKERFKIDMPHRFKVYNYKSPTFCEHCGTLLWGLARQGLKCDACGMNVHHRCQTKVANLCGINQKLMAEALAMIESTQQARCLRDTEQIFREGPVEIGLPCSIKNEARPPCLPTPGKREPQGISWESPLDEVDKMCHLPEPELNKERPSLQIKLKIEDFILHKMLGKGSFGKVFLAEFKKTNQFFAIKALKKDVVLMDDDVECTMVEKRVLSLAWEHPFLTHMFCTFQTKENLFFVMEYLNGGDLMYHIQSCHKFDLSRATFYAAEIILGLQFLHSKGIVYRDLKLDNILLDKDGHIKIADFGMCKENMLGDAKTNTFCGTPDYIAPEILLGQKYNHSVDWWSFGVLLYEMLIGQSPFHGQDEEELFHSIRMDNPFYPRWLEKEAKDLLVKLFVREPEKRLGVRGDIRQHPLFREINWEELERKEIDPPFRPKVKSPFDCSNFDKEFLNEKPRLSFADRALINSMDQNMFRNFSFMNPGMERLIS
# [5] = molecular target: Protein kinase C theta type (Homo sapiens) (UniProt Q04759); details: at 1 µM
# [6] = molecular target: Protein kinase C beta type (Homo sapiens) (UniProt P05771); details: at 0.1 µM
# Protein kinase C beta type (Homo sapiens), sequence (P05771 2-671 limits assumed): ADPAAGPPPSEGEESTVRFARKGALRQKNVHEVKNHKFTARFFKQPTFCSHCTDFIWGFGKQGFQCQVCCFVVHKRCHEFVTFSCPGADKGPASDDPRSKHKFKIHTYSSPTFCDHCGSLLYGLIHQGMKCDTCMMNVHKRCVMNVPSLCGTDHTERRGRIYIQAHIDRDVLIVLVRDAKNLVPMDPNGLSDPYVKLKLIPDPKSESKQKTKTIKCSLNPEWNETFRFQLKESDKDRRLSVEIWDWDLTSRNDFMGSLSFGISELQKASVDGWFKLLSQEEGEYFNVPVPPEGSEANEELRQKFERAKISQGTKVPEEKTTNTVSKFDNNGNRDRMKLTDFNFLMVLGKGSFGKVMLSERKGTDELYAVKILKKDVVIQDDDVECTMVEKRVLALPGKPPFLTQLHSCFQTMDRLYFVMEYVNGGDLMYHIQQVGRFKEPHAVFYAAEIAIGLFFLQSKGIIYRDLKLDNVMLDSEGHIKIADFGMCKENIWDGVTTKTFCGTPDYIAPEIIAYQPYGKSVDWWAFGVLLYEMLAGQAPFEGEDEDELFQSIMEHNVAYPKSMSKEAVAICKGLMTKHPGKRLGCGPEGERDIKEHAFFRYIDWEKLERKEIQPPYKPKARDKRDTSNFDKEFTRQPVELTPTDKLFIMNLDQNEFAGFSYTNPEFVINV
# [7] = molecular target: Protein kinase C beta type (Homo sapiens) (UniProt P05771); details: at 1 µM
# [8] = molecular target: T2, Serine/threonine-protein kinase D1 (Homo sapiens) (UniProt Q15139); details: at 0.1 µM
# T2 sequence (whole entry): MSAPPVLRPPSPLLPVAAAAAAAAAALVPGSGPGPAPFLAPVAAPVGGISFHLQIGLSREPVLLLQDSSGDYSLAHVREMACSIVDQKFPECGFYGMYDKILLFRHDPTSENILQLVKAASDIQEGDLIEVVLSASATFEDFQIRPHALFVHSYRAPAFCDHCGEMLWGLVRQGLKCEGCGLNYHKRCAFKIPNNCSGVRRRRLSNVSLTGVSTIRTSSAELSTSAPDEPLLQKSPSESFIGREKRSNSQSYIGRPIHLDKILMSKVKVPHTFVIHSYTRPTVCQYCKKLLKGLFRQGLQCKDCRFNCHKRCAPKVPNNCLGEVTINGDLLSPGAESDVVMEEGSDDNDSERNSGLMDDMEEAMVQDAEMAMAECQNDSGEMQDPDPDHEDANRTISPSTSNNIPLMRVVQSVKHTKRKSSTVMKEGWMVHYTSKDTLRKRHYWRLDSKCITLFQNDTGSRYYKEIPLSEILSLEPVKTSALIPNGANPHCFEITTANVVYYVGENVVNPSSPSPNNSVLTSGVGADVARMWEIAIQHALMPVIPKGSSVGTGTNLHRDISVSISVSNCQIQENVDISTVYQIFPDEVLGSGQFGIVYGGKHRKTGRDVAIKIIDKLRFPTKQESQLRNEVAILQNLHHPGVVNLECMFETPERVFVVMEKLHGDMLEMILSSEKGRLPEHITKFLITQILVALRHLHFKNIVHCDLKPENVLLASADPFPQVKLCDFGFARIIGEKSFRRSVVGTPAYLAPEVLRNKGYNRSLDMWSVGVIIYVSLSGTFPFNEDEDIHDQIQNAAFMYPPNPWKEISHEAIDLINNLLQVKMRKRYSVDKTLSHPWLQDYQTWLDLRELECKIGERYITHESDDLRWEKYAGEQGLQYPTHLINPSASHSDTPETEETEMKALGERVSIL
# [9] = molecular target: T2, Serine/threonine-protein kinase D1 (Homo sapiens); details: at 1 µM
# [10] = molecular target: T3, Serine/threonine-protein kinase D2 (Homo sapiens) (UniProt Q9BZL6); details: at 0.1 µM
# T3 sequence (whole entry): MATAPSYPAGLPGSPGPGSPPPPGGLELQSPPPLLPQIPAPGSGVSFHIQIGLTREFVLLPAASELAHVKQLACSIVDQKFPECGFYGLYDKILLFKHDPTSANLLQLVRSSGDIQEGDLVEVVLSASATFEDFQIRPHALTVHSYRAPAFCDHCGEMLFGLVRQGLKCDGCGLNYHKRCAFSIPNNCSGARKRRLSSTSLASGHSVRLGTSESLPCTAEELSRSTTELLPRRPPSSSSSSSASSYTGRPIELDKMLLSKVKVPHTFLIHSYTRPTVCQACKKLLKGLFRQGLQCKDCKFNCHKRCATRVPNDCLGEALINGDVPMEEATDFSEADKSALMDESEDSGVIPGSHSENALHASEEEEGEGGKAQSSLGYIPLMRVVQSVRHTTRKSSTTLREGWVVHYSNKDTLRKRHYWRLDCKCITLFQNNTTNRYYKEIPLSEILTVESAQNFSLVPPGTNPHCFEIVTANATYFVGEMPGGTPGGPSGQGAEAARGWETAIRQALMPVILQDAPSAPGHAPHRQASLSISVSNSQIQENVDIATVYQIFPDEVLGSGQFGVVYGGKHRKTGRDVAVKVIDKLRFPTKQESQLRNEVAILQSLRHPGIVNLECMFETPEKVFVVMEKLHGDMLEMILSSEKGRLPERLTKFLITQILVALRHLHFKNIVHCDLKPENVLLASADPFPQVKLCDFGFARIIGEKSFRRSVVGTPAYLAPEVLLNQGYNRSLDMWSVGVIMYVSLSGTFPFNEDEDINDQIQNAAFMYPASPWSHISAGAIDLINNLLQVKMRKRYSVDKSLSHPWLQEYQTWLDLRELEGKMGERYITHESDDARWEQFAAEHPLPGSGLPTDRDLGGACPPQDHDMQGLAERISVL
# [11] = molecular target: T3, Serine/threonine-protein kinase D2 (Homo sapiens); details: at 1 µM
# [12] = molecular target: T4, Serine/threonine-protein kinase D3 (Homo sapiens) (UniProt O94806); details: at 0.1 µM
# T4 sequence (whole entry): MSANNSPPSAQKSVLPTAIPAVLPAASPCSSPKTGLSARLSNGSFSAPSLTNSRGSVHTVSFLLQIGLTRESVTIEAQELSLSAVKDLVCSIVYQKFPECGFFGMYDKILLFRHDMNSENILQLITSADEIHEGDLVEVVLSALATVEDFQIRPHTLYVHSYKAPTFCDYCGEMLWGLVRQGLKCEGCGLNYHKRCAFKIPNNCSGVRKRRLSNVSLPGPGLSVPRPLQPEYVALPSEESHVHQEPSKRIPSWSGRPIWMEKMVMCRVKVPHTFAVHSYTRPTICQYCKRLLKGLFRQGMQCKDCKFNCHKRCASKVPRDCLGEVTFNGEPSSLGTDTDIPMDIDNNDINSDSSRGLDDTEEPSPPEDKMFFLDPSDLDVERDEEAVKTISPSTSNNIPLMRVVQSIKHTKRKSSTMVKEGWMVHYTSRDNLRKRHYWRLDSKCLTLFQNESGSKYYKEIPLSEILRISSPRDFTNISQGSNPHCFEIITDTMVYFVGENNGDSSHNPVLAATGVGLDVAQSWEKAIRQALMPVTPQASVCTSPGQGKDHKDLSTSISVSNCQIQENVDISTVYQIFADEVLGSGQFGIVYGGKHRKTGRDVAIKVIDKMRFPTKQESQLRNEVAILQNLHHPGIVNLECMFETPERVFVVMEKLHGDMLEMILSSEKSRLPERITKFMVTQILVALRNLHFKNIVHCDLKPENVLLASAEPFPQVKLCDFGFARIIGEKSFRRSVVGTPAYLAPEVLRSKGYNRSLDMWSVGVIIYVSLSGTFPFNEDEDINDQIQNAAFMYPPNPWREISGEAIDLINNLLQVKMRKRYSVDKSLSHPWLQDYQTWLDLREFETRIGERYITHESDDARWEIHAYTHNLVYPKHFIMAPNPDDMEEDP
# [13] = molecular target: T4, Serine/threonine-protein kinase D3 (Homo sapiens); details: at 1 µM
# [14] = molecular target: T5, cGMP-dependent protein kinase 1 (Homo sapiens) (UniProt Q13976); details: at 0.1 µM
# T5 sequence (whole entry): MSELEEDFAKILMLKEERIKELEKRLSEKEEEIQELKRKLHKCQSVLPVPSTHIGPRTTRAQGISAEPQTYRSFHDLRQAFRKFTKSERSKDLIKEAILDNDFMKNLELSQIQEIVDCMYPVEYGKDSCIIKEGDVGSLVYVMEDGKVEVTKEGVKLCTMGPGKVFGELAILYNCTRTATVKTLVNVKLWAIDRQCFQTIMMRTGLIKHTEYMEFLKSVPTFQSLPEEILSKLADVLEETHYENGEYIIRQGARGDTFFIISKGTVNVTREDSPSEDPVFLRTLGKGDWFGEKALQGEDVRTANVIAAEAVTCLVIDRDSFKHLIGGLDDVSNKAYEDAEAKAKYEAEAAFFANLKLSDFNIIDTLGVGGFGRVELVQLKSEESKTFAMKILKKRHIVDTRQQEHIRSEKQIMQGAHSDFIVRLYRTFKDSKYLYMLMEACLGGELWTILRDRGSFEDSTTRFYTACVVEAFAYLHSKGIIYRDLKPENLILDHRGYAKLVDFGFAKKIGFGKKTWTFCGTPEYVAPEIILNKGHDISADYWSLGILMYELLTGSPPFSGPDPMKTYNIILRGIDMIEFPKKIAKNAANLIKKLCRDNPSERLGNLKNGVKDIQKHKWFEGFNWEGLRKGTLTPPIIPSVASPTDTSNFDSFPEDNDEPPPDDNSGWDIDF
# [15] = molecular target: T5, cGMP-dependent protein kinase 1 (Homo sapiens); details: at 1 µM
# [16] = molecular target: T6, cGMP-dependent protein kinase 2 (Homo sapiens) (UniProt Q13237); details: at 0.1 µM
# T6 sequence (whole entry): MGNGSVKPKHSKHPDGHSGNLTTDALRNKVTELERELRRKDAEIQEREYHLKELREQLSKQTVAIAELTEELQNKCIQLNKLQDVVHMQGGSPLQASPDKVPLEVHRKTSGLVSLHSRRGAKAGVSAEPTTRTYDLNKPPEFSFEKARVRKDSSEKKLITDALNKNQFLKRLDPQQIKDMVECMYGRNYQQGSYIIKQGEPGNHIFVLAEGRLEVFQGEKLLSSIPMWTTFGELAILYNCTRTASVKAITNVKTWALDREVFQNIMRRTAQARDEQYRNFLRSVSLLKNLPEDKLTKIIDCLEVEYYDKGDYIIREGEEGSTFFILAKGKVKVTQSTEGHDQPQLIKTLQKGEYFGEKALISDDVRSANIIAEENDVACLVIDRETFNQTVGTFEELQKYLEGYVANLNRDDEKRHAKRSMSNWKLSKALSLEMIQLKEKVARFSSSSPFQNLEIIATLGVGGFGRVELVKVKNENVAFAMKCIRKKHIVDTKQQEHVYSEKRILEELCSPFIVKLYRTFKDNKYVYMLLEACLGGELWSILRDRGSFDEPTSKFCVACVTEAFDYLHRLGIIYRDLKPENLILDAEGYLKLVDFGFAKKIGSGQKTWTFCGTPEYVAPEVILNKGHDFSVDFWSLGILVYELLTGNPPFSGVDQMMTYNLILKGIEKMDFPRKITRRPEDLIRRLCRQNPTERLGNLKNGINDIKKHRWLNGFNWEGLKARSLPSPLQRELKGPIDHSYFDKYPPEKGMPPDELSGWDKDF
# [17] = molecular target: T6, cGMP-dependent protein kinase 2 (Homo sapiens); details: at 1 µM
# [18] = molecular target: T7, cAMP-dependent protein kinase catalytic subunit PRKX (Homo sapiens) (UniProt P51817); details: at 0.1 µM
# T7 sequence (whole entry): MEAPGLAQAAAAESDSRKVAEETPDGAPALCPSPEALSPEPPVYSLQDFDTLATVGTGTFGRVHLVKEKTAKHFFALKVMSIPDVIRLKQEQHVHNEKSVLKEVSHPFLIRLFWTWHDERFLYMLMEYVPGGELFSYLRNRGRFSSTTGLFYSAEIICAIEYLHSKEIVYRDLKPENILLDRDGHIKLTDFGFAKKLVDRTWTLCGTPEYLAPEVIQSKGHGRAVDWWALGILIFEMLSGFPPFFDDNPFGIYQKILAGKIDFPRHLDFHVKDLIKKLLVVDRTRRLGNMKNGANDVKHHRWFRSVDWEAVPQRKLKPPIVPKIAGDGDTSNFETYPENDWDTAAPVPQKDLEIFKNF
# [19] = molecular target: T7, cAMP-dependent protein kinase catalytic subunit PRKX (Homo sapiens); details: at 1 µM
# [20] = molecular target: Rho-associated protein kinase 1 (Homo sapiens) (UniProt Q13464); details: at 0.1 µM;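 note: values are mean percent inhibition of ROCK1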
# Rho-associated protein kinase 1 (Homo sapiens), sequence (Q13464 2-1354 limits assumed): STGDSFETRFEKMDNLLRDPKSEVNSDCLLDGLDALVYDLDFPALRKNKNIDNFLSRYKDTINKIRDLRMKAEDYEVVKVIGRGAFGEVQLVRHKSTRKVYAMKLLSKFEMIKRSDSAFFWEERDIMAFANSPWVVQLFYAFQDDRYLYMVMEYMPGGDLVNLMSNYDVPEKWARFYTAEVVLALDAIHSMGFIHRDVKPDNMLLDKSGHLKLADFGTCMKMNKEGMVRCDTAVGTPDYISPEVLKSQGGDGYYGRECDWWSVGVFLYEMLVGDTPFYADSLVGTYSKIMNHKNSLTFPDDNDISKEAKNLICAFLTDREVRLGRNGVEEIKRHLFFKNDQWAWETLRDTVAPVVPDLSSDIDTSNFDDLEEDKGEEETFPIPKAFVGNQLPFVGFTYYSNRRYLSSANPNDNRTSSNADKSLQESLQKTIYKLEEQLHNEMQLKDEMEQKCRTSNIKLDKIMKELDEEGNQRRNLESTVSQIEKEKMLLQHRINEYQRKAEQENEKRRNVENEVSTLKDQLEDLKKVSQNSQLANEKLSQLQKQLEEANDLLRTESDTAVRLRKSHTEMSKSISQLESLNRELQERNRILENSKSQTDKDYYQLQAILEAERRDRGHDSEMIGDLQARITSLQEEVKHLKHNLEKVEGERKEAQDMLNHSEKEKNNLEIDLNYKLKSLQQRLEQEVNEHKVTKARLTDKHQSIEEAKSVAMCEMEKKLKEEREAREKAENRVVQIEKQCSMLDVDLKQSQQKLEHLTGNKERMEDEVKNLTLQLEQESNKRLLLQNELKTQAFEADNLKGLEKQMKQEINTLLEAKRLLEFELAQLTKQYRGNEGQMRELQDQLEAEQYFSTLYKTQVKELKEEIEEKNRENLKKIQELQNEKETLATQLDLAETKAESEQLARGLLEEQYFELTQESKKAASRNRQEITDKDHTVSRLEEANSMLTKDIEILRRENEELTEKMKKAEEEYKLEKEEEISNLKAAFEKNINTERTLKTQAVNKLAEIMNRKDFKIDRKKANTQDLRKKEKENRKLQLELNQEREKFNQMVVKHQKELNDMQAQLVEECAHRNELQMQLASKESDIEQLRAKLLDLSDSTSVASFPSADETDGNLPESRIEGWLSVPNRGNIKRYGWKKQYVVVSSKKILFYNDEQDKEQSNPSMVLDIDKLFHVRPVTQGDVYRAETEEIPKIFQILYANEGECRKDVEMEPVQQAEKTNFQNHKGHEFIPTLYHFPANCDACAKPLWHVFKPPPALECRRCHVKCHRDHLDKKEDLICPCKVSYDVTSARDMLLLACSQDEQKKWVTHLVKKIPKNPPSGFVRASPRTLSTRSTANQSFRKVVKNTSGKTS
Structure (SMILES),inhibition [1] [%],inhibition [2] [%],inhibition [3] [%],inhibition [4] [%],inhibition [5] [%],inhibition [6] [%],inhibition [7] [%],inhibition [8] [%],inhibition [9] [%],inhibition [10] [%],inhibition [11] [%],inhibition [12] [%],inhibition [13] [%],inhibition [14] [%],inhibition [15] [%],inhibition [16] [%],inhibition [17] [%],inhibition [18] [%],inhibition [19] [%],inhibition [20] [%]
N#Cc1c(NC(=O)c2cccc3ccccc23)sc2c1CCCC2,0.67,1.98,2.38,1.69,0.74,2.18,2.04,4.23,4.24,2.17,2.96,4.61,4.09,3.4,3.28,1.51,3.5,2.34,1.92,0.98
Cc1ccc(C(=O)NC2CCCCC2)cc1-c1ccc(C(=O)NCC2CC2)cc1,3.86,0.11,2.97,1.39,0.58,1.11,3.12,1.97,2.69,1.98,2.9,2.25,2.53,4.55,4.23,2.62,2.94,2.1,0.91,1.64
Nc1nc(-c2ccccn2)c(-c2ccc3ncccc3n2)s1,4.9,2.73,1.17,2.24,3.34,-0.19,0.88,2.38,4.64,2.92,3.27,3.61,3.13,0.89,3.86,1.67,6,1.03,1.92,0.46
